Only some compounds are listed: those with a hit (about 3.5% of all), similar ones and a draw of the others.
FBW7 activator = FBW7 E3 ligase activators, primary screen, biochemical, AlphaScreen, human | AlphaScreen FBW7–phospho-cyclin E peptide binding, activator screen | actives 0.13% (n = 650,000) | AID 1259310, 2017 | normalized activity (activation), % at 26.1 µM; in the data active = normalized activity above about 1.9%;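 also: purified mutant Fbw7 with reduced substrate affinity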
TEAD-YAP block = TEAD-YAP interaction inhibition, primary screen, TEAD-YAP interaction inhibitor project, luminescence, HEK-TIYL cells | TEAD-Gal4/YAP UAS-luciferase luminescence | inhibition, % at 9.12 µM | AID 1259422, 2018 | actives 1.4% (n = 640,000); in the data active = inhibition above about 32%
MITF inh = MITF inhibitors, primary screen, biochemical, AlphaScreen, human. AlphaScreen MITF homodimerization, bead proximity signal. inhibition, % at 2.6 µM. Microphthalmia-associated transcription factor (Homo sapiens), O75030. actives 0.91% (n = 650,000); in the data active = inhibition above about 50%
Target sequence (O75030 whole entry, looked up): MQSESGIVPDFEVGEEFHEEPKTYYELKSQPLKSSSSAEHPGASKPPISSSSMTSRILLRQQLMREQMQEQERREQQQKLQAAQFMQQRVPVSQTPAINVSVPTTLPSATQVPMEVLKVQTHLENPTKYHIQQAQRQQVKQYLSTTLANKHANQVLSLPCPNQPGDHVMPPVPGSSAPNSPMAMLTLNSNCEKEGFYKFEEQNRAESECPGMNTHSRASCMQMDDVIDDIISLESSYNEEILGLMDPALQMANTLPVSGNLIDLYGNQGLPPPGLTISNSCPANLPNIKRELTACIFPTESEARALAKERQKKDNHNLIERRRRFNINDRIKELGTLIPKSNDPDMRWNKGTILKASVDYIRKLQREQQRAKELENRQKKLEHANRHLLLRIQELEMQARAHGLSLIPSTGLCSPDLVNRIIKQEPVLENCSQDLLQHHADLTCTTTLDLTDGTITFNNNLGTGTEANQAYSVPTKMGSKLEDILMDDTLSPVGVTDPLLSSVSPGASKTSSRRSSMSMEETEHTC
GPR151 activ = activators of human GPR151, primary screen, cell-based, PathHunter beta-arrestin, luminescence | PathHunter beta-arrestin GPR151 cells | activation, % at 11.2 µM | actives 1% (n = 650,000); in the data active = activation above about 4.9%
GPR151 conf act = GPR151 activators, triplicate retest, confirmation, cell-based, PathHunter beta-arrestin, luminescence; shares compounds with GPR151 activ; GPR151 PathHunter beta-arrestin cells, 90 min; % of EA-reagent control over plate median; activation, % at 11.2 µM; 6,700 tested, under 10 active; AID 1508609, 2020;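 active = mean percent activation across replicates above the confirmation screen cutoff of 4.91%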
GPR119 ag = GPR119 activators in beta-arrestin cells, counter-screen for GPR151 activator project, cell-based, PathHunter beta-arrestin, luminescence, triplicate; shares compounds with GPR151 activ; 90 min; 0 = compound-well median, 100 = enzyme-acceptor control; activation, % at 11.2 µM; actives 0.3% (n = 6,700); AID 1508611, 2020;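 active = mean percent activation in the counterscreen above 29.09%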;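 also: counterscreen on off-target GPR119 to flag nonselective hits from the GPR151 activator screen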
Of the large screens only hits and unclear results are named; the others gave an inactive call (follow-up assays come after a bar, where shown).

Cc1c(C(=O)Nc2ccc3c(c2)OCO3)sc2ncn(CC(=O)N3CCCCC3C)c(=O)c12 (stereo not drawn)	none
COc1ccccc1C(=O)NC1(C(F)(F)F)NC(=O)N(c2ccc(C)c(C)c2)C1=O (stereo not drawn)	GPR151 activ 7.3 | GPR151 conf act inactive | GPR119 ag inactive
N#C/C(=C\c1ccc(OCC(=O)O)cc1)C(N)=S	GPR151 activ 6.4 | GPR151 conf act inactive | GPR119 ag inactive
CCN(CC)C(=O)c1cn(CCC#N)nc1-c1ccc(OC)c([N+](=O)[O-])c1	GPR151 activ 21 | GPR151 conf act inactive | GPR119 ag inactive
CCc1ccc(NC(=O)CSc2nc3ccccc3c(=O)n2CCc2ccc(OC)c(OC)c2)cc1	none
O=C(Nc1ccccc1)/C(=C\c1ccco1)NC(=O)c1ccc(Br)cc1	none
O=C(Cn1cccc1C(=O)c1ccccc1)NC1CCCC1	none
c1ccc(Cn2cc(-c3ccc(Nc4nccc(-c5cncc(N6CCOCC6)c5)n4)cc3)cn2)cc1	GPR151 activ 6.8 | GPR151 conf act inactive | GPR119 ag inactive
OC(COc1ccccc1)CN1CCN(Cc2ccc3c(c2)OCO3)CC1 (stereo not drawn)	GPR151 activ 8.4 | GPR151 conf act inactive | GPR119 ag inactive
CCOc1ccc(CN2CCN(Cc3cnc(-c4ccccc4)s3)CC2CCO)cc1 (stereo not drawn)	none
CCC(=O)N1CCN(c2ccc(NC(=O)c3cccs3)cc2)CC1	GPR151 activ 9.2 | GPR151 conf act inactive | GPR119 ag inactive
COc1cccc(C2CC(c3cccs3)=NN2C(=O)CSc2nnc(CNC(=O)c3ccco3)n2-c2ccc([N+](=O)[O-])cc2)c1OC (stereo not drawn)	none
O=C(Nc1c(F)cccc1F)N1CCn2cccc2C1c1ccccc1 (stereo not drawn)	GPR151 activ 11 | GPR151 conf act inactive | GPR119 ag inactive
CCC[C@@H]1NC(=O)[C@@H]2C[C@H](NCc3cc(C)ccc3F)CN2C1=O	GPR151 activ 9.4 | GPR151 conf act inactive | GPR119 ag inactive
Cc1ccc(C2=NN(C(=O)c3ccco3)C(O)(C(F)(F)F)C2)cc1 (stereo not drawn)	none
O=C(NCCCn1ccnc1)C(=O)NCC1OCCN1S(=O)(=O)c1ccccc1 (stereo not drawn)	none
CCCCCCOc1ccccc1/C=C1/N=C(c2ccc(Cl)cc2)OC1=O	none
CCc1nc(-n2nc(C)cc2N)c2c3c(sc2n1)CCCC3	GPR151 activ 6.5 | GPR151 conf act inactive | GPR119 ag inactive
Cc1ccc(NC(=O)c2cccc(F)c2)c([N+](=O)[O-])c1	GPR151 activ 8.7 | GPR151 conf act inactive | GPR119 ag inactive
Cc1c(C(=O)N2CCCCCC2)sc2ncn(Cc3ccccc3Cl)c(=O)c12	GPR151 activ 8.5 | GPR151 conf act inactive | GPR119 ag inactive
CC(=O)C1=C(C)NC(SCC(=O)O)=C(C#N)C1c1ccccc1 (stereo not drawn)	none
CCOc1ccc(-c2n[nH]c3c2C(c2ccc(F)cc2)NC3=O)cc1 (stereo not drawn)	none
COc1ccc(OC)c(CCNc2ncnc3c2nc2n3CCCCC2)c1	none
Cc1nc(NC(=O)c2ccccc2)sc1-c1csc(Nc2cccc(Cl)c2C)n1	none
COc1cccc(Cn2cc3c(-c4ccccc4)nnc-3c3cc(OC)c(OC)cc32)c1	none
COc1ccc(-c2nnc3ccc(SCC(=O)NCCc4ccccc4)nn23)cc1	none
Cc1nn2cc(-n3cc([N+](=O)[O-])cn3)cnc2c1C(N)=O	none
CN1C(=O)c2ccc(NC(=O)COc3ccc(Cl)cc3)cc2C1=O	none
COc1ccc(OC)c(NC(=O)C2=C(C)NC(=S)NC2c2cccc(Cl)c2)c1 (stereo not drawn)	none
Cc1ccc(N(CC(=O)NCCC(C)C)C(=O)CCC(=O)Nc2ccccn2)cc1	GPR151 activ 6.3 | GPR151 conf act inactive | GPR119 ag inactive
Oc1ccc2ccccc2c1/C=N/c1ccccn1	none
CCN(CC)S(=O)(=O)c1ccc(C(=O)OCC(=O)c2ccc(F)cc2)cc1	none
COc1ccc(Br)cc1S(=O)(=O)N1CCN(c2ccccc2Cl)CC1	none
Cc1ccc(C)c2[nH]c(=O)c(CCNS(=O)(=O)c3ccc([N+](=O)[O-])cc3)cc12	none
COC(=O)c1c(NC(=O)c2cc(-c3ccc(CC(C)C)cc3)nc3ccccc23)sc(C)c1-c1ccccc1	GPR151 activ 5.1 | GPR151 conf act inactive | GPR119 ag inactive
COc1cc(C(=O)OCC(=O)NCC(F)(F)F)cc(OC)c1OC	none
COC(=O)c1ccc(SCC(=O)NCc2ccccc2)c([N+](=O)[O-])c1	GPR151 activ 7.4 | GPR151 conf act inactive | GPR119 ag inactive
CCOc1ccc2nc(N3CCCN(Cc4cccc5ncccc45)CC3)nc(C)c2c1	none
CCOC(=O)c1ccc(NC(=S)Nc2ccsc2C(=O)OC)cc1	GPR151 activ 5.7 | GPR151 conf act inactive | GPR119 ag inactive
CC(=O)c1ccc(N2CCN(Cc3ccoc3)CC2)cc1	GPR151 activ 5.9 | GPR151 conf act inactive | GPR119 ag inactive
O=C(/C=C/Nc1ccc(I)cc1)c1ccco1	none
Cc1cc(C)c2sc(NC(=O)c3cc4ccccc4o3)nc2n1	none
CCCOC(=O)c1ccc(OCC(O)CN(CCO)CCO)cc1 (stereo not drawn)	GPR151 activ 5.1 | GPR151 conf act inactive | GPR119 ag inactive
CC1(CCc2ccccc2)NC(=O)N(N)C1=O (stereo not drawn)	GPR151 activ 6.7 | GPR151 conf act inactive | GPR119 ag inactive
COc1ccc(-c2nc3cc(Cl)ccc3o2)cc1OC	GPR151 activ 5.8 | GPR151 conf act inactive | GPR119 ag inactive
Cc1ccc(-c2cc(C(=O)N3CCOCC3)c3ccccc3n2)cc1	none
CCOc1cc(CN2CCN(Cc3cc(OC)c(OC)cc3OC)CC2)ccc1OC	none
Cc1ccc(CC(=O)N(CCCn2ccnc2)c2nc3ccccc3s2)c(C)c1	GPR151 activ 6.9 | GPR151 conf act inactive | GPR119 ag inactive
Cc1ccc(F)cc1NC(=O)Nc1ccc(F)cc1	none
COc1ccc2nc(N3CCC(C(=O)N4CCCC4)CC3)sc2c1	GPR151 activ 6.9 | GPR151 conf act inactive | GPR119 ag inactive
O=C(O)c1cc(N=Cc2nc(-c3ccc(Cl)cc3)oc2O)ccc1O	none
CC1CCN(Cc2ccc(Nc3c(-c4ccc5c(c4)OCC(=O)N5)c(=O)c3=O)cc2)CC1	none

Assay outcomes from PubChem.
